This is an account of results in PubChem BioAssay AID1259343 (VanderVen Lab, College of Veterinary Medicine, Cornell …, 2017).

Hit rate of the full screen: of about 6,200 compounds, about 2,900 (47%) were called active. No stated cut-off is given here; in the data, active means inhibition above about 50%; inactive means the rest. So high a share suggests a set chosen from earlier hits. Some of the results follow.

A short description of this experiment: Mycobacterium tuberculosis growth inhibition, primary screen (AID 1259343). The note with it: inhibition: at 10 µM, active compounds read high; outcome: 10 uM.
With `COc1ccc(/C=N\NC(=O)c2ccncc2)c(C(=O)O)c1OC`, the inhibition was 42.2% (inactive).

Regarding `Cc1cc(C)c(Cn2ccnc2CN(C(=O)c2ccc(F)cc2)C2CC2)c(C)c1`, the inhibition is 51.5% (active). In the case of `Cc1ccc(NC(=O)c2ccc([N+](=O)[O-])s2)cc1` it was 78.9% (active); in that of `COc1ccc(OCCSCc2nc3sc4c(c3c(=O)[nH]2)CCC(C)C4)cc1` (stereo not drawn), 54.4% (active). As for `CN(C)c1nc(N)nc(Cn2nc(-c3ccc(F)cc3)oc2=O)n1`, the inhibition is 91.8% (active). `CC(NCc1ccc(C(C)(C)C)cc1)c1ccc(S(C)(=O)=O)cc1` (stereo not drawn): the inhibition is 59.5% (active). With `Nc1nc(-c2ccc(Oc3ccccc3)cc2)cs1`, the inhibition was 17.5% (inactive). Take `Clc1ccc2nc(SCc3nnc(C4CCC4)o3)[nH]c2c1`: the inhibition is 16.7% (inactive). Turning to `COc1ccc(OC)c(-c2nc3ccc(Br)cn3c2NC2CCCCC2)c1`, the inhibition was 10.8% (inactive). In the case of `CCOc1c(Br)cc(C=CC(=O)c2ccc(F)cc2)cc1OC`, the inhibition was -23.1% (inactive). Take `Cc1nc2ccccn2c1C(=O)OCc1cc(-c2ccco2)on1`: the inhibition is 33.3% (inactive). For `CCc1ccc(C2=CC(c3ccc(Br)cc3)n3nnnc3N2)cc1` (stereo not drawn), the inhibition was 76.2% (active). In the case of `Cc1ccccc1C1CCCN(Cc2nc(CC3CC3)no2)C1` (stereo not drawn), the inhibition was 17% (inactive). In the case of `C#CCCCCCCCCCCCC(O)CC(O)COC(C)=O` (stereo not drawn), the inhibition is 93.3% (active). Take `O=C1C=C(Nc2ccc3ccccc3c2)CCC1`: the inhibition was 89.7% (active).

Turning to `CCSc1nnc(NC(=O)Cc2ccccc2Cl)s1`, the inhibition is 95.5% (active). As for `FC(F)(F)c1cccc(OCCCCn2cnc3ccccc32)c1`, the inhibition is 76.6% (active). The result for `CCN1C(=O)SC(Nc2ccc(OC)cc2)C1=O` (stereo not drawn) reads 78.9% (active); that for `O=C(CCc1nnc(CCC2CCCCC2)o1)NCCc1cccnc1`, 41% (inactive); that for `O=C(CSc1nncs1)Nc1ccc2oc3ccccc3c2c1`, 92.2% (active). In the case of `Cc1ccn2c(=O)nc(SCc3ccc(F)cc3)nc2c1` it was 1.46% (inactive). With `COc1ccc(OCCOc2ccccc2C#N)cc1`, the inhibition is 56.9% (active).

In the case of `CC1=NOC(C(=O)Nc2ccccc2OCCCc2ccccc2)C1` (stereo not drawn), the inhibition was 55.6% (active). `N#CC(=Cc1ccncc1)c1nnc2n1CCCCC2`: the inhibition was -11% (inactive). Turning to `C1=CCC(c2nc(Cc3cccnc3)no2)CC1` (stereo not drawn), the inhibition was -4.1% (inactive). Regarding `CCCc1cc(=O)[nH]c(-n2nc(C)cc2NC(=O)C(C)(C)Oc2ccc(Cl)cc2)n1`, the inhibition was 2.87% (inactive).

Take `Cc1ccc(-c2csc3nc[nH]c(=S)c23)cc1C`: the inhibition was 31.2% (inactive).

Consider `CCCCNC(=O)c1c(O)nc2sccn2c1=O`, for which the inhibition was 33.8% (inactive).

As to `COc1ccc(O)c(C=Nc2ccc3c(c2)OCO3)c1`, the inhibition is 65.5% (active). Turning to `Fc1ccc(OCc2noc(-c3cccs3)n2)c(Br)c1`, the inhibition is -15.9% (inactive). Turning to `O=C(NCC1CC1)c1csc(N2CCN(Cc3ccc(Cl)cc3)C2=O)n1`, the inhibition was 33.3% (inactive).

Consider `CC(C)c1cc(=O)[nH]c(-n2nc(-c3cccs3)cc2NC(=O)c2cccs2)n1`, for which the inhibition was 99.1% (active). As to `COc1cc(NC(=O)CSc2ncnc3c2cnn3C)cc(OC)c1`, the inhibition is 35.5% (inactive). Consider `COc1ccccc1Nc1ncc([N+](=O)[O-])cc1[N+](=O)[O-]`, for which the inhibition was 101% (active).

For the compound `O=C(N1CCC(Cc2ccc(-c3ccccc3)cc2)CC1)C(F)(F)C(F)F`, the inhibition is 39.3% (inactive).

Regarding `N#CC(O[C@@H]1O[C@H](CO[C@@H]2O[C@H](CO)[C@@H](O)[C@H](O)[C@H]2O)[C@@H](O)[C@H](O)[C@H]1O)c1ccccc1` (stereo partly drawn), the inhibition was -0.91% (inactive).

For `CC(C(=O)Nc1ccc(C#N)cc1)N1CC=C(c2ccccc2)CC1` (stereo not drawn), the inhibition was 49.1% (inactive).

For `O=C(CCS(=O)(=O)c1ccc(Cl)cc1)NCCC1=CCCCC1`, the inhibition is 79% (active). With `CCCC1CCC(c2ccc(C#N)c(=O)[nH]2)CC1` (stereo not drawn), the inhibition is 89.8% (active). As for `Cc1cccc(Cn2c(SC(C)C)nc3c2c(=O)n(C)c(=O)n3C)c1`, the inhibition was 81.2% (active). On to `Fc1ccc(CSc2ncnc3c2nnn3Cc2ccc(F)cc2)cc1`, for which the inhibition was -6.41% (inactive). In the case of `O=c1c(Cl)c(Cl)cnn1CCOc1ccc(Br)cc1` it was 33.5% (inactive); in that of `O=C(c1ccccc1)n1sc(=O)c2ccccc21`, 61.1% (active). Turning to `CN(Cc1ccsc1)C(=O)Nc1ccc(C(F)(F)F)cc1`, the inhibition is 44.2% (inactive). In the case of `CC(C)c1csc(C2CCN(C(=O)CCc3ccsc3)CC2)n1` it was 83.6% (active); in that of `O=C(c1ccc(Oc2ccccc2)cc1)C1CCCN(C(=O)c2cnsn2)C1` (stereo not drawn), 64.4% (active); in that of `c1cnc(NCc2cccnc2N2CCc3ccccc3C2)nc1`, 36.6% (inactive).

Turning to `O=C(CCc1nnc(Cc2ccc(-c3ccccc3)cc2)o1)NC1CCc2ccccc21` (stereo not drawn), the inhibition was 62% (active). In the case of `CCOC(=O)NN=C(C)c1ccc(Cl)s1` it was 19.5% (inactive); in that of `Cc1ccccc1CN1CCN(c2ccc(S(=O)(=O)C(F)F)cc2)CC1`, 27.6% (inactive); in that of `C=CCc1ccc(OCCCCn2cnc3ccccc32)c(OC)c1`, 61.1% (active). In the case of `Cc1cccn2c(=O)c(C=NCCO)c(NCc3ccco3)nc12` it was 45.5% (inactive). As for `O=S(=O)(NC1CCCCCC1)c1ccc(F)c(F)c1`, the inhibition is -47.6% (inactive). The result for `N#Cc1ccc(S(=O)(=O)N2CCN(c3ccccc3F)CC2)cc1` reads 8.35% (inactive). In the case of `O=c1ccc2ccc(O)cc2o1` it was 74% (active); in that of `Nc1ccc(Oc2ccc(Br)cc2)cc1`, 39.8% (inactive).

Turning to `CCNC(=S)N1CCN(S(=O)(=O)c2ccc(Cl)s2)CC1`, the inhibition was 99.5% (active). Take `O=C(Nc1nc(-c2ccco2)c(-c2ccco2)s1)c1cnccn1`: the inhibition was -27.4% (inactive).

As to `CC(C)(C)C1CCC(=NNc2ccc([N+](=O)[O-])cc2)CC1` (stereo not drawn), the inhibition was -18.8% (inactive). Take `COc1ccc(Cl)cc1NC(=O)c1ccc2c(c1)OCCCO2`: the inhibition was 29.1% (inactive). `CCCCc1ccc(NC(=O)CSc2nc3nc(C)cc(C)n3n2)cc1`: the inhibition was -36.7% (inactive).

For the compound `CC1CC(OCC(O)CN2CCC(CN3C(=O)c4cccc5cccc(c45)C3=O)CC2)CC(C)(C)C1` (stereo not drawn), the inhibition was 90.1% (active). Take `Cc1cccc(N2CCN(c3ccc4nnc(C5CC5)n4n3)CC2)c1C`: the inhibition was 85.7% (active). Consider `CC(C)c1cnc(COc2ccc(Br)nc2)o1`, for which the inhibition was 38.6% (inactive). Regarding `NCCOB(c1ccccc1)c1ccccc1`, the inhibition was 101% (active).

Consider `COc1cc(Cc2cnc(N)nc2N)cc(OC)c1OC`, for which the inhibition was 98.3% (active).

On to `CC(C)(C)c1ccc(COc2ccccc2C(N)=O)cc1`, for which the inhibition is 30.2% (inactive). As for `CCCCOC(=O)Nc1cc(C)c(Cl)cc1OC`, the inhibition was 45.3% (inactive).

As for `Cc1cc(NC(=O)CSc2ccc(-c3ccc(C)c(C)c3)nn2)no1`, the inhibition was 33.5% (inactive). As for `O=S1(=O)N(CCN2CC=C(c3c[nH]c4cc(F)ccc34)CC2)c2cccc3c2N1CCC3`, the inhibition is 12.6% (inactive). In the case of `CC(C)(C)c1cc2nc(C(=O)O)cc(-c3ccccc3Cl)n2n1` it was 58.8% (active). With `Cc1ccn2c(=O)nc(SCCc3ccccc3)nc2c1`, the inhibition was 88.3% (active). `N#CC(C#N)=NNc1ccc2c(c1)OCO2`: the inhibition was 45.5% (inactive). In the case of `O=C(O)c1oc2ccc(Cl)cc2c1-n1cccc1` it was 90.5% (active); in that of `C=CCSc1nnc(Nc2ccc(Oc3ccccc3)cc2)s1`, “inactive”.

Regarding `Cc1ccc(S(=O)(=O)N2CCC(NC(=O)C(C)Oc3ccc(Cl)cc3Cl)CC2)cc1` (stereo not drawn), the inhibition was 10.4% (inactive). In the case of `CSc1nnc(COc2ccccc2Cl)n1C1CC1`, the inhibition was 1.97% (inactive).

On to `Cc1nc(-c2ccc(Oc3ccc(C(F)(F)F)cn3)cc2)no1`, for which the inhibition was 89.7% (active). In the case of `O=C1NC(=S)SC1=Cc1ccc(F)cc1`, the inhibition is 32.6% (inactive). With `N#CC(=C(O)CC12CC3CC(CC(C3)C1)C2)c1nc2ccccc2s1`, the inhibition was 21.6% (inactive). In the case of `COc1cccc(-c2ccnc3[nH]n(-c4ccccc4)c(=O)c23)c1`, the inhibition was 46.4% (inactive). In the case of `Cc1cc(NC(=O)C(C)Nc2ccc(Br)c(C)c2)on1` (stereo not drawn), the inhibition is 14% (inactive).

Take `COC(=O)c1ccc(N2CCN(Cc3nc(Cc4cccc(F)c4)no3)CC2)cc1`: the inhibition is 59.4% (active). Turning to `CC(C)(C)C1CCc2c(C(=O)N/N=C\c3ccoc3)csc2C1` (stereo not drawn), the inhibition was 79.8% (active). In the case of `c1ccc(-c2nc(SC(c3ccccc3)c3ccccc3)n[nH]2)cc1` it was 22.5% (inactive). Consider `Cc1ccccc1Cn1nc(-c2cccs2)ccc1=O`, for which the inhibition is 89.9% (active).

As for `O=c1ccc(-c2ccc(F)cc2)nn1Cc1ccc(C(F)(F)F)cc1`, the inhibition is 20% (inactive). `COc1ccc(-c2cc(C(=O)NC3CC3)c(C)n2-c2cccc(OC)c2)cc1`: the inhibition was -5.91% (inactive).

On to `CC(C)(C(=O)Nc1ccc(F)cc1)c1ccc2c(c1)OCCO2`, for which the inhibition is 57.4% (active). Take `c1ccc2c(c1)oc1c(NC3CCCCCC3)ncnc12`: the inhibition was 102% (active). As to `Cc1ccc(C)c(C=c2sc(=CC(=O)C(C)(C)C)[nH]c2=O)c1`, the inhibition entry is “inactive”.

In the case of `Cc1cc(=O)[nH]c(-n2nc(-c3cccs3)cc2NC(=O)COc2ccccc2F)n1`, the inhibition is -30.7% (inactive).

On to `O=C1N(c2ccc3c(c2)OCO3)C(c2ccc(Cl)cc2)C1(F)F` (stereo not drawn), for which the inhibition was 89.3% (active). For the compound `Fc1ccc(C2=NN3C(C2)c2ccccc2OC3c2ccncc2)cc1` (stereo not drawn), the inhibition was 14% (inactive). As to `FC(F)Sc1ccc(NC(=S)NN2CCCCC2)cc1`, the inhibition was 28.6% (inactive). For the compound `N#CCCSc1nc2ccc([N+](=O)[O-])cc2s1`, the inhibition is 52% (active). `CC(=NNC(=O)c1ccoc1C)c1ccc2c(c1)Nc1ccccc1S2`: the inhibition was 75.1% (active). In the case of `O=C(Nc1cccc(-c2noc(C3CC3)n2)c1)C1CCOCC1`, the inhibition was 11.2% (inactive).

On to `CCCCOc1ccc(C(=O)Nc2cc(C)nn2-c2nc(C)cc(=O)[nH]2)cc1`, for which the inhibition was 101% (active). In the case of `O=C(NCc1ccncc1)c1ccc(-c2ccc(C3CCCCC3)cc2)s1` it was 8.46% (inactive); in that of `COC(=O)c1ccc(OCCCCOc2ccccc2OC)cc1`, 80.9% (active). As to `O=C(COc1ccc(F)cc1)N1CCOC(COc2cccc(C(F)(F)F)c2)C1` (stereo not drawn), the inhibition is 15.7% (inactive).

Regarding `CCOC(=O)c1sc(N)c(C(=O)OCC)c1C`, the inhibition was 32.7% (inactive). Regarding `Cc1cccc(Nc2cc(N3CCN(CCCOc4ccccc4)CC3)ncn2)c1`, the inhibition was 50.3% (active). On to `COC(=O)c1ccccc1NC(=O)c1cc(-c2cccs2)n(C2CCS(=O)(=O)C2)n1` (stereo not drawn), for which the inhibition is 42.9% (inactive).

As for `Cc1cc2c(F)ccc(C)c2nc1N1CCC(O)(C(=O)O)CC1`, the inhibition is 86% (active).

As for `CCOc1cccc(OCCCOc2ccc([N+](=O)[O-])cc2)c1`, the inhibition was 86% (active). In the case of `Cc1cnc(NC(=O)C2=C(O)c3ccccc3S(=O)(=O)N2C)s1`, the inhibition was 34.9% (inactive).

With `CCc1ccc(C(=O)NCc2cccc(C(=O)Nc3ccncc3)c2)o1`, the inhibition is 51.8% (active). Regarding `CC1CN(C(=O)c2ccc(NC(=O)C3CC3)cc2)c2ccccc2O1` (stereo not drawn), the inhibition is 87.7% (active). On to `CC1Cc2ccccc2N1C(=O)C1CCN(c2ccc(C#N)cn2)CC1` (stereo not drawn), for which the inhibition is -4.71% (inactive).

For the compound `O=S(N1CCc2ccccc2C1)C12CC3CC(CC(C3)C1)C2` (stereo not drawn), the inhibition is 80.3% (active). On to `N#Cc1ccc(S(=O)(=O)N2CCC(Cc3ccc(F)cc3)CC2)cc1`, for which the inhibition was 60.9% (active).

Usually inhibition stands for the relative decrease from the control value, in per cent.
